Source: PubChem BioAssay (NCATS)
Several values for one entry are separate records, joined by “and”; a condition that tells them apart may be missing. Equal values may be shown once. Records with an inconclusive call do not appear. Activity calls are given as the source filed them. The call rests on the fitted dose curve; in most records, active means well fitted curve in the direction sought with a large enough effect; inconclusive means small, poorly fitted or top-dose-only effect, or another doubt; inactive means no such curve, though single readings can be large; an effect the other way counts as inactive or inconclusive.

Assays:
[1] = test system: CASKI; assay: Primary qHTS to identify gynecologic anti-cancer compounds using libraries of approved drugs and bioactive compounds (AID 1345084); settings: Gynecologic cancer cell panel viability, ATPlite luminescence, 48 h; series mostly up to 57.5 µM; further: nearly all actives have a fitted effect of over 55% in size
Outline: (§1)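 Measured: luminescence after ATPlite addition (15 min, RT). Exposure: 48 h, 37 C, 5% CO2.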

[2] = test system: Es-2; assay: as above; settings: Gynecologic cancer cell panel viability, ATPlite luminescence, 48 h; series mostly up to 57.5 µM
Outline: as §1

[3] = test system: HeLa; assay: as above; settings: Gynecologic cancer cell panel viability, ATPlite luminescence, 48 h; series mostly up to 57.5 µM
Outline: as §1

[4] = test system: Hek293T; assay: as above; settings: Gynecologic cancer cell panel viability, ATPlite luminescence, 48 h, control line for the selectivity index; series mostly up to 57.5 µM
Outline: as §1

[5] = test system: JEG-3; assay: as above; settings: Gynecologic cancer cell panel viability, ATPlite luminescence, 48 h; series mostly up to 57.5 µM
Outline: as §1

[6] = test system: OV90; assay: as above; settings: Gynecologic cancer cell panel viability, ATPlite luminescence, 48 h; series mostly up to 57.5 µM
Outline: as §1

[7] = test system: PA-1; assay: as above; settings: Gynecologic cancer cell panel viability, ATPlite luminescence, 48 h; series mostly up to 57.5 µM
Outline: as §1

[8] = test system: SKOV3; assay: as above; settings: Gynecologic cancer cell panel viability, ATPlite luminescence, 48 h; series mostly up to 57.5 µM
Outline: as §1

[9] = test system: Tov-21-G; assay: as above; settings: Gynecologic cancer cell panel viability, ATPlite luminescence, 48 h; series mostly up to 57.5 µM
Outline: as §1

[10] = test system: Tov112D; assay: as above; settings: Gynecologic cancer cell panel viability, ATPlite luminescence, 48 h; series mostly up to 57.5 µM
Outline: as §1

[11] = Drug repurposing screens with cells derived from glioblastoma tumor samples (AID 1345199); settings: GBM patient neurospheres viability, ATP luminescence, 48 h; further: nearly all actives have a fitted effect of over 40% in size
Outline: (§2)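 Primary testing used CD133+ neurospheres from four GBM patients, seven concentrations, 48 h exposure and ATP-based viability; confirmation added three slower-growing patient lines.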

[12] = test system: astro; assay: as above; settings: viability, ATP luminescence, 48 h; series mostly up to 45.9 µM
Outline: as §2

[13] = at 45.9 µM (top of the series), tumour line B
[14] = at 45.9 µM (top of the series), tumour line D
[15] = at 46 µM (top of the series), tumour line A
[16] = at 46.1 µM (top of the series), tumour line C
On the % scale 0 is the no-effect control and ±100 the full control effect.

CC(C)NCC(O)COc1cccc2[nH]ccc12 (stereo not given)
inactive: Potency [1] | Potency [2] | Potency [3] | Potency [4] | Potency [5] | Potency [6] | Potency [7] | Potency [8] | Potency [9] | Potency [10] | activity, negative = cell killing [11, 13] -5.39% | activity, negative = cell killing [11, 14] -14.8% | activity, negative = cell killing [11, 15] -24.6% | activity, negative = cell killing [11, 16] 1.52% | Potency [12]

O=C(NC1CCOCC1)c1ccc(-c2cc(-c3cn[nH]c3-c3ccccn3)ccn2)cc1
inactive: Potency [1] | Potency [2] | Potency [3] | Potency [4] | Potency [5] | Potency [6] | Potency [7] | Potency [8] | Potency [9] | Potency [10]

COc1ccc(Cc2ccc(NC(N)=O)cc2)cc1-c1cccc(Cl)c1
inactive: Potency [1] | Potency [2] | Potency [3] | Potency [4] | Potency [5] | Potency [6] | Potency [7] | Potency [8] | Potency [9] | Potency [10]

C[N+](C)(C)CCCCCC[N+](C)(C)C
inactive: Potency [1] | Potency [2] | Potency [3] | Potency [4] | Potency [5] | Potency [6] | Potency [7] | Potency [8] | Potency [9] | Potency [10] | activity, negative = cell killing [11, 13] -9.48% | activity, negative = cell killing [11, 14] -17.5% | activity, negative = cell killing [11, 15] -4.52% | activity, negative = cell killing [11, 16] 8.25% | Potency [12]

Cn1c(N2CCCCS2(=O)=O)nc(C(=O)NCc2ccc(F)cc2)c(O)c1=O
inactive: Potency [1] | Potency [2] | Potency [3] | Potency [4] | Potency [5] | Potency [6] | Potency [7] | Potency [8] | Potency [9] | Potency [10]

Cc1ccccc1C(C(=O)NC1CCCCC1)N(C(=O)Cn1ccnc1C)c1cccc(F)c1 (stereo not given)
inactive: Potency [1] | Potency [2] | Potency [3] | Potency [4] | Potency [5] | Potency [6] | Potency [7] | Potency [8] | Potency [9] | Potency [10]

CC(=O)CCCCn1c(=O)c2c(ncn2C)n(C)c1=O
inactive: Potency [1] | Potency [2] | Potency [3] | Potency [4] | Potency [5] | Potency [6] | Potency [7] | Potency [8] | Potency [9] | Potency [10] | activity, negative = cell killing ([11]; at 20 µM (top of the series), tumour line C) -6.47% | activity, negative = cell killing ([11]; at 21.2 µM (top of the series), tumour line B) 0.116% | activity, negative = cell killing ([11]; at 21.2 µM (top of the series), tumour line D) 1.87% | activity, negative = cell killing ([11]; at 21.3 µM (top of the series), tumour line A) -23.5% | Potency [12]

CC(C)C(=O)Oc1ccc(CO)cc1[C@H](CCN(C(C)C)C(C)C)c1ccccc1
inactive: Potency [1] | Potency [2] | Potency [3] | Potency [4] | Potency [5] | Potency [6] | Potency [7] | Potency [8] | Potency [9] | Potency [10]

C[N+](C)(C)CC(=O)O
inactive: Potency [1] | Potency [2] | Potency [3] | Potency [4] | Potency [5] | Potency [6] | Potency [7] | Potency [8] | Potency [9] | Potency [10]

CC(C)[C@H](CO)Nc1nc(Nc2ccc(C(=O)O)c(Cl)c2)c2ncn(C(C)C)c2n1
inactive: Potency [1] | Potency [2] | Potency [3] | Potency [4] | Potency [5] | Potency [6] | Potency [7] | Potency [8] | Potency [9] | Potency [10]

NC(=O)c1cccc(-c2cc(Nc3ccc(OC(F)(F)F)cc3)ncn2)c1
inactive: Potency [1] | Potency [2] | Potency [3] | Potency [4] | Potency [5] | Potency [6] | Potency [7] | Potency [8] | Potency [9] | Potency [10]

CCn1c(C(=O)N(C2CC2)C2CC2)cc2c3c(ncn3C)c(Nc3cc(C)n(C)n3)nc21
inactive: Potency [1] | Potency [2] | Potency [3] | Potency [4] | Potency [5] | Potency [6] | Potency [7] | Potency [8] | Potency [9] | Potency [10]

COc1ccc2cccc(CCNC(C)=O)c2c1
inactive: Potency [1] | Potency [2] | Potency [3] | Potency [4] | Potency [5] | Potency [6] | Potency [7] | Potency [8] | Potency [9] | Potency [10]

CS(=O)c1ccc(-c2nc(-c3ccc(F)cc3)c(-c3ccncc3)[nH]2)cc1 (stereo not given)
inactive: Potency [1] | Potency [2] | Potency [3] | Potency [4] | Potency [5] | Potency [6] | Potency [7] | Potency [8] | Potency [9] | Potency [10]

O=C(CCN1CCN(C(=O)OCc2cc(Cl)cc(Cl)c2)CC1)c1ccc2[nH]c(=O)oc2c1
inactive: Potency [1] | Potency [2] | Potency [3] | Potency [4] | Potency [5] | Potency [6] | Potency [7] | Potency [8] | Potency [9] | Potency [10]

C[C@@H](O)[C@H]1C(=O)N2C(C(=O)O)=C(S[C@@H]3CN[C@H](C(=O)N(C)C)C3)[C@H](C)[C@H]12
inactive: Potency [1] | Potency [2] | Potency [3] | Potency [4] | Potency [5] | Potency [6] | Potency [7] | Potency [8] | Potency [9] | Potency [10] | activity, negative = cell killing [11, 13] -4.52% | activity, negative = cell killing [11, 14] 4.08% | activity, negative = cell killing [11, 15] -23.7% | activity, negative = cell killing [11, 16] -22.4% | Potency [12]

NCCS
inactive: Potency [1] | Potency [2] | Potency [3] | Potency [4] | Potency [5] | Potency [6] | Potency [7] | Potency [8] | Potency [9] | Potency [10] | activity, negative = cell killing [11, 13] -3.94% and -12.1% | activity, negative = cell killing [11, 14] -6.82% and -13.2% | activity, negative = cell killing [11, 15] -8.15% and -11.3% | activity, negative = cell killing [11, 16] -12.7% and -9.68% | Potency [12]
